According to PubChem BioAssay (Tox21):
Records with an inconclusive call do not appear. Activity calls are given as the source filed them. Calls follow the shape of the dose curve; as a rule, active = well fitted curve in the direction sought with a large enough effect in the repeat runs; inconclusive = weak or mixed curves; inactive = no such curve, though single readings can be large; an effect the other way counts as inactive or inconclusive.

What was measured:
[1] = A CellTox Green Cytotoxicity Assay to monitor cytotoxicity in HepG2 cells - 16 hour (AID 1224876); also: nearly all actives have a fitted effect of over 45% in size
In short: (§1)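 HepG2, 600 cells/well premixed w/ CellTox Green; 5 h settle, 37 C/5% CO2; pintool cpd add (DMSO); 37 C, 40 h; fluorescence read at 0, 8, 16, 24, 32, 40 h.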

[2] = qHTS RealTime-Glo MT Cell Viability Assay in HepG2 cells - 32 hour (AID 1224877); also: nearly all actives have a fitted effect of over 55% in size
In short: (§2)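 qHTS, HepG2, 600 cells/well, RealTime-Glo (NanoLuc + prosubstrate) added with cells; 5 h preincubation; DMSO compound addition; 37 C; luminescence at 0/8/16/24/32/40 h.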

[3] = A CellTox Green Cytotoxicity Assay to monitor cytotoxicity in HepG2 cells - 24 hour (AID 1224878); also: nearly all actives have a fitted effect of over 45% in size
In short: as §1

[4] = A CellTox Green Cytotoxicity Assay to monitor cytotoxicity in HepG2 cells - 40 hour (AID 1224879); also: nearly all actives have a fitted effect of over 40% in size
In short: as §1

[5] = qHTS RealTime-Glo MT Cell Viability Assay in HEK293 cells - 0 hour (AID 1224880); also: top concentration of the series differs between compounds; nearly all actives have a fitted effect of over 45% in size
In short: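 Luminescence readout at each listed time point; HEK293, 600 cells/well, RealTime-Glo MT reagent added with cells; compounds pinned (23 nL in DMSO) after 5 h at 37 C; continuous culture at 37 C.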

[6] = A CellTox Green Cytotoxicity Assay to monitor cytotoxicity in HEK293 cells - 32 hour (AID 1224881); also: nearly all actives have a fitted effect of over 40% in size
In short: (§3)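 Read-out: fluorescence of a cell-impermeant cyanine dye staining DNA of dead cells, proportional to cytotoxicity. HEK293, 600 cells/well with reagent, compound (23 nL DMSO) added after 5 h; reads at 0, 8, 16, 24, 32, 40 h.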

[7] = A CellTox Green Cytotoxicity Assay to monitor cytotoxicity in HepG2 cells - 32 hour (AID 1224883); also: nearly all actives have a fitted effect of over 50% in size
In short: as §1

[8] = A CellTox Green Cytotoxicity Assay to monitor cytotoxicity in HEK293 cells - 8 hour (AID 1224884); also: nearly all actives have a fitted effect of over 35% in size
In short: as §3

[9] = qHTS RealTime-Glo MT Cell Viability Assay in HepG2 cells - 16 hour (AID 1224885); also: nearly all actives have a fitted effect of over 50% in size
In short: as §2

[10] = A CellTox Green Cytotoxicity Assay to monitor cytotoxicity in HepG2 cells - 0 hour (AID 1224882); also: nearly all actives have a fitted effect of over 35% in size
In short: as §1
% is scaled to controls: 0 for no effect and ±100 for the full control effect.

C=CCOc1c(Br)cc(C(C)(C)c2cc(Br)c(OCC=C)c(Br)c2)cc1Br
inactive: Potency [1] | outcome [2] | Potency [3] | Potency [4] | outcome [5] | Potency [6] | Potency [7] | Potency [8] | outcome [9]

O=C(COCCOCCOCC(=O)Nc1c(I)cc(I)c(C(=O)O)c1I)Nc1c(I)cc(I)c(C(=O)O)c1I
inactive: Potency [1] | outcome [2] | Potency [3] | Potency [4] | outcome [5] | Potency [10] | Potency [8]

O=C(O)c1ccccc1C(=O)OCc1ccccc1
inactive: Potency [1] | outcome [2] | Potency [3] | Potency [4] | outcome [5] | Potency [6] | Potency [7] | Potency [8] | outcome [9]

C=CCOC(=O)c1ccc(C(=O)OCC=C)c(C(=O)OCC=C)c1
inactive: Potency [1] | outcome [2] | Potency [3] | Potency [4] | outcome [5] | Potency [6] | Potency [8] | outcome [9]

CCCCCCCCCCCCC1CO1 (stereo not given)
inactive: Potency [1] | outcome [2] | Potency [3] | Potency [4] | Potency [6] | Potency [10] | Potency [7] | Potency [8] | outcome [9]

O=C1OC(=O)c2ccccc21
inactive: Potency [1] | outcome [2] | Potency [3] | Potency [4] | Potency [6] | Potency [10] | Potency [7] | Potency [8] | outcome [9]

CN(C1CCCCC1)S(=O)(=O)c1ccccc1N
inactive: Potency [1] | outcome [2] | Potency [3] | Potency [4] | outcome [5] | Potency [6] | Potency [7] | outcome [9]

CCN(CCO)c1cccc(C)c1
inactive: Potency [1] | outcome [2] | Potency [3] | Potency [4] | outcome [5] | Potency [6] | Potency [7] | Potency [8] | outcome [9]

OC(CCN1CCCCC1)(c1ccccc1)c1ccccc1
inactive: Potency [1] | outcome [2] | Potency [3] | Potency [4] | Potency [6] | Potency [10] | Potency [7] | Potency [8] | outcome [9]

CCOC(=O)CCCCCCCCC(=O)OCC
inactive: Potency [1] | outcome [2] | Potency [3] | Potency [4] | outcome [5] | Potency [6] | Potency [7] | Potency [8] | outcome [9]

O=C1NC2NC(=O)NC2N1 (stereo not given)
inactive: Potency [1] | outcome [2] | Potency [3] | Potency [4] | Potency [6] | Potency [10] | Potency [7] | Potency [8] | outcome [9]

NCCc1ccn[nH]1
inactive: Potency [1] | outcome [2] | Potency [3] | Potency [4] | outcome [5] | Potency [6] | Potency [7] | Potency [8] | outcome [9]

CCCCCCCC/C=C\CCCCCCCC(=O)OC[C@@H](O)[C@H]1OC[C@H](O)[C@H]1O
inactive: Potency [1] | outcome [2] | Potency [3] | Potency [4] | outcome [5] | Potency [6] | Potency [7] | Potency [8] | outcome [9]

O=CO
inactive: cytotoxicity increase [1] -13.8% [at 6.97 µM] | activity change, negative = cytotoxic [2] 7.5% [at 6.97 µM] | cytotoxicity [3] -17.2% [at 6.97 µM] | cytotoxicity increase [4] -21.3% [at 6.97 µM] | activity change, negative = cytotoxicity [5] 3.48% [at 6.97 µM] | cytotoxicity [10] -9.11% [at 6.97 µM] | cytotoxicity increase [7] -19.2% [at 6.97 µM] | activity change, negative = cytotoxic [9] -5.47% [at 6.97 µM]

O=C(O)c1ccccc1C(=O)Nc1ccc(S(=O)(=O)Nc2nccs2)cc1
inactive: Potency [1] | outcome [2] | Potency [3] | Potency [4] | outcome [5] | Potency [6] | Potency [7] | Potency [8] | outcome [9]

CO/N=C(/C(=O)N[C@@H]1C(=O)N2C(C(=O)O)=C(Cn3nnc(C)n3)CS[C@H]12)c1csc(N)n1
inactive: Potency [1] | outcome [2] | Potency [3] | Potency [4] | outcome [5] | Potency [6] | Potency [7] | Potency [8] | outcome [9]

CC1CCC(C(C)(C)S)C(=O)C1 (stereo not given)
inactive: Potency [1] | outcome [2] | Potency [3] | Potency [4] | outcome [5] | Potency [6] | Potency [7] | Potency [8] | outcome [9]

CC(C)(C)c1ccc(C=O)cc1
inactive: Potency [1] | outcome [2] | Potency [3] | Potency [4] | outcome [5] | Potency [7] | Potency [8] | outcome [9]

CCOC(=O)CCc1ccccc1
inactive: Potency [1] | outcome [2] | Potency [3] | Potency [4] | outcome [5] | Potency [6] | Potency [7] | Potency [8] | outcome [9]

Nc1ccc(C(=O)OCC(O)CO)cc1 (stereo not given)
inactive: Potency [1] | outcome [2] | Potency [3] | Potency [4] | Potency [6] | Potency [10] | Potency [7] | Potency [8] | outcome [9]

CC(=O)OCC(=O)[C@@]1(O)[C@H](OC(C)=O)C[C@H]2[C@@H]3CCC4=CC(=O)C=C[C@]4(C)[C@@]3(F)[C@@H](O)C[C@@]21C
inactive: Potency [1] | outcome [2] | Potency [3] | Potency [4] | outcome [5] | Potency [6] | Potency [7] | Potency [8] | outcome [9]

CC(C)C(=O)c1ccccc1
inactive: Potency [1] | outcome [2] | Potency [3] | Potency [4] | Potency [6] | Potency [10] | Potency [7] | Potency [8]

O=c1[nH]c(=O)c2[nH]c(=O)[nH]c2[nH]1
inactive: cytotoxicity increase [1] -0.724% [at 6.97 µM] | activity change, negative = cytotoxic [2] 0.932% [at 6.97 µM] | cytotoxicity [3] -0.222% [at 6.97 µM] | cytotoxicity increase [4] 1.9% [at 6.97 µM] | activity change, negative = cytotoxicity [5] 1.84% [at 6.97 µM] | cytotoxicity increase [6] -13.1% [at 6.97 µM] | cytotoxicity increase [7] -0.415% [at 6.97 µM] | cytotoxicity increase [8] -15.5% [at 6.97 µM] | activity change, negative = cytotoxic [9] 0.919% [at 6.97 µM]
